From the supplement of paper PMC4894684
Where a name gives a salt, the structure may show the parent alone. ± gives the standard deviation of the averaged measurements.

Test system: Toxoplasma gondii RH (in HFF)
Experiment: parasite growth relative to the screen mean (all compounds = 100%); higher = less inhibition of parasite growth
Settings: 5 µM; 72 h; oxygen 21 %
Method in brief: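 Values give growth relative to the screen mean. The screen mean (all compounds) is set at 100%, and two screens were averaged. Compounds at 5 µM final were placed on confluent human foreskin fibroblasts, which were infected within 2 h with RH β-Gal–GFP Toxoplasma (MOI 1:5) and kept 72 h at 21% O2 before a CPRG β-Gal readout against in-plate standard curves.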

COc1ccc(NC(=O)c2cc(OCCCN(C)C)nn2Cc2ccccc2)cc1 [CFM 1571 hydrochloride]
parasite growth: 106 ± 4.8%

CCn1ccnc1CC1COc2ccccc2O1 (stereo not given) [Imiloxan hydrochloride]
parasite growth: 120 ± 7%

CC12CC3CC(C)(C1)CC(N)(C3)C2 [Memantine hydrochloride]
parasite growth: 123 ± 4.8%

FC(F)(F)c1cc(COC2CCCNC2c2ccccc2)cc(C(F)(F)F)c1 [L-733,060 hydrochloride]
parasite growth: 29.6 ± 16%

CC1(C(=O)O)NCCc2cc(O)c(O)cc21 (stereo not given) [Salsolinol-1-carboxylic acid]
parasite growth: 104 ± 22%

O=C(O)c1cc(=O)c2c(Cl)cc(Cl)cc2[nH]1 [5,7-Dichlorokynurenic acid]
parasite growth: 136 ± 26%

CCCCC1CCC(c2nc(-c3ccncc3)no2)CC1 (stereo not given)
parasite growth: 81.9 ± 14%

CC(C1=C(CCN(C)C)Cc2ccccc21)c1ccccn1 (stereo in doubt) [(S)-(+)-Dimethindene maleate]
parasite growth: 83.1 ± 56%

CC(C)Oc1cccc(-n2c(CCc3c[nH]c4ccc(Br)cc34)nc3ccccc3c2=O)c1
parasite growth: 55.84 ± 0.023%

O=c1cc(-c2ccccc2)oc2cc(O)c(O)c(O)c12 [Baicalein]
parasite growth: 173 ± 30%

O=C1C=CC(=O)C2=C1C1c3ccccc3C2c2ccccc21
parasite growth: 137 ± 48%

Nc1nc(NCCc2ccc(O)cc2)nc2nc(-c3ccco3)nn12
parasite growth: 11.2 ± 10%

COc1ccc2[nH]c(-c3ccccc3)c(CCNC(C)=O)c2c1 [2-Phenylmelatonin]
parasite growth: 149 ± 20%

O=S(=O)(c1cccc2c(Cl)cccc12)N1CCCNCC1 [ML 9 hydrochloride]
parasite growth: 122 ± 19%

CC(C)(C=O)Cc1cc(C(C)(C)C)c(O)c(C(C)(C)C)c1
parasite growth: 199 ± 11%
